What all share (experiment): DAPPL (digital affinity profiling via proximity ligation, sequencing); 10 mM Tris-HCl pH 7.5, 50 mM NaCl, 1 mM DTT, 4% glycerol, room temperature, 30 min; GST-TFs on glutathione beads, 16-mer random dsDNA library, 0.1% formaldehyde crosslink after washing; high values mean tight binding
One assay has as its target T1, FEV (Homo sapiens, UniProt Q99581 1-238).
T1 sequence: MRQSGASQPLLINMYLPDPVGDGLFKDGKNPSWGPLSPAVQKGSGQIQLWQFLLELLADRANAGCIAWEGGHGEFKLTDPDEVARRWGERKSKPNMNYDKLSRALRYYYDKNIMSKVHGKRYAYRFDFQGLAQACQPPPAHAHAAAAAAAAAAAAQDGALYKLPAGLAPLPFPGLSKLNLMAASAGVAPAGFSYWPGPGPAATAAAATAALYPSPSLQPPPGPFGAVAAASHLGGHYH
The settings on record: protein: recombinant; tags: N-terminal GST; dsDNA, one strand shown. In a few lines:
(§1)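 Binding signal is each hexamer's read frequency for a factor divided by its frequency in the tag-only sample. The factors were GST-fused human transcription factors from yeast, captured on glutathione beads, DNA-barcoded and pooled with that sample. Pools were incubated with 200 nmole of a random double-stranded 16-mer DNA library in Tris/NaCl/DTT/glycerol buffer at room temperature for 30 min, then washed, crosslinked with 0.1% formaldehyde, proximity-ligated with BsaI/T4 ligase (1 h, 37 °C), PCR-amplified and sequenced on an Illumina NextSeq500.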

The next assay has as its target ETV5 (Homo sapiens, UniProt P41161 1-510). The settings on record: protein: recombinant; tags: N-terminal GST; dsDNA, one strand shown. The method in brief: as §1
In another assay the target is HSF1 (Homo sapiens, UniProt Q00613 1-529). The settings on record: protein: recombinant; tags: N-terminal GST; chain copies: 3; dsDNA, one strand shown. In a few lines: as §1
The target in a further assay is T2, SPIC (Homo sapiens, UniProt Q8N5J4 1-248).
T2 sequence: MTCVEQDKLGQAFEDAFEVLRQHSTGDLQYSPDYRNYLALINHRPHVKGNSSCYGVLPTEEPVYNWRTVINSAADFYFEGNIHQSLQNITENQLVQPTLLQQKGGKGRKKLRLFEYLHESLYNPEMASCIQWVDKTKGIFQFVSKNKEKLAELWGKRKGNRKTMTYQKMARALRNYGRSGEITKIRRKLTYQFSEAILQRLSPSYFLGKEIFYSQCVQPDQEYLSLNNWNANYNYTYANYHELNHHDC
The settings on record: protein: recombinant; tags: N-terminal GST; dsDNA, one strand shown. In a few lines:
as §1

In the next assay the target is ELF4 (Homo sapiens, UniProt Q99607 1-663). The settings on record: protein: recombinant; tags: N-terminal GST; dsDNA, one strand shown. In a few lines:
as §1

Another assay has as its target T3, ELK4 (Homo sapiens, UniProt P28324-2 1-405).
T3 sequence: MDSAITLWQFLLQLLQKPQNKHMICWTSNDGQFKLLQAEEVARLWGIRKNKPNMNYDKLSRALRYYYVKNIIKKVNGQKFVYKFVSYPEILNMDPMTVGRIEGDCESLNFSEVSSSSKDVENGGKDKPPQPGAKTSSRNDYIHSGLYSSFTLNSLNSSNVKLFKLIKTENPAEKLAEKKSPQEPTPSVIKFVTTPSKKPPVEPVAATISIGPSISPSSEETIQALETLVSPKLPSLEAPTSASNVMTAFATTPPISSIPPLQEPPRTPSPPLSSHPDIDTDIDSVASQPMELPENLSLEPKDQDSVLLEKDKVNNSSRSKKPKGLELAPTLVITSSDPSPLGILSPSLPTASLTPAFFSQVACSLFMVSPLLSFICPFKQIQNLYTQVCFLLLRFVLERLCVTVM
The settings on record: protein: recombinant; tags: N-terminal GST; dsDNA, one strand shown. In a few lines: as §1

The target in a further assay is T4, ETV2 (Homo sapiens, UniProt O00321 1-342).
T4 sequence: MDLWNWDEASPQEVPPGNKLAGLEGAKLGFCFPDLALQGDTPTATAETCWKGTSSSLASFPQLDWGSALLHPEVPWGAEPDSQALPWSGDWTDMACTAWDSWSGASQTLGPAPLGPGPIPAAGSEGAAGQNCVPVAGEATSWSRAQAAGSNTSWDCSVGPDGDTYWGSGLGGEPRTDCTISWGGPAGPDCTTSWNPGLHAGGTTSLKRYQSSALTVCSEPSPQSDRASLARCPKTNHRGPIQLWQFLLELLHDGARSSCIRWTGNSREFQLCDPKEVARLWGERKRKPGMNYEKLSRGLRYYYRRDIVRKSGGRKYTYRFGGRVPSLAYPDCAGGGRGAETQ
The settings on record: protein: recombinant; tags: N-terminal GST; dsDNA, one strand shown. The method in brief:
as §1

The next assay has as its target T5, ELF3 (Homo sapiens, UniProt P78545 1-371).
T5 sequence: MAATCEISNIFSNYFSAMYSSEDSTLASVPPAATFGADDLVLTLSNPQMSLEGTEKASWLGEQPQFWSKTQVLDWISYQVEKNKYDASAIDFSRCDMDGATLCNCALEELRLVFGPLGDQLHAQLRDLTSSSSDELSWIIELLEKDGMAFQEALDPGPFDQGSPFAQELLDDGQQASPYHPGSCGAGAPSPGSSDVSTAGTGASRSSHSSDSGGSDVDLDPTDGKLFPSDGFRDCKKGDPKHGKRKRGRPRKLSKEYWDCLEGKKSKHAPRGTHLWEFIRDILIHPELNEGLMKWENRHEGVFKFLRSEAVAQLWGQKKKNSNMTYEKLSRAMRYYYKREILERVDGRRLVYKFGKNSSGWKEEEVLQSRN
The settings on record: protein: recombinant; tags: N-terminal GST; dsDNA, one strand shown. The method in brief: as §1

The target in the next assay is CRX (Homo sapiens, UniProt O43186 1-299). The settings on record: protein: recombinant; tags: N-terminal GST; dsDNA, one strand shown. In a few lines:
as §1

For another assay, the target named is ETV1 (Homo sapiens, UniProt P50549 1-477). The settings on record: protein: recombinant; tags: N-terminal GST; dsDNA, one strand shown. In a few lines:
as §1

For another assay, the target named is T6, ERF (Homo sapiens, UniProt P50548 1-548).
T6 sequence: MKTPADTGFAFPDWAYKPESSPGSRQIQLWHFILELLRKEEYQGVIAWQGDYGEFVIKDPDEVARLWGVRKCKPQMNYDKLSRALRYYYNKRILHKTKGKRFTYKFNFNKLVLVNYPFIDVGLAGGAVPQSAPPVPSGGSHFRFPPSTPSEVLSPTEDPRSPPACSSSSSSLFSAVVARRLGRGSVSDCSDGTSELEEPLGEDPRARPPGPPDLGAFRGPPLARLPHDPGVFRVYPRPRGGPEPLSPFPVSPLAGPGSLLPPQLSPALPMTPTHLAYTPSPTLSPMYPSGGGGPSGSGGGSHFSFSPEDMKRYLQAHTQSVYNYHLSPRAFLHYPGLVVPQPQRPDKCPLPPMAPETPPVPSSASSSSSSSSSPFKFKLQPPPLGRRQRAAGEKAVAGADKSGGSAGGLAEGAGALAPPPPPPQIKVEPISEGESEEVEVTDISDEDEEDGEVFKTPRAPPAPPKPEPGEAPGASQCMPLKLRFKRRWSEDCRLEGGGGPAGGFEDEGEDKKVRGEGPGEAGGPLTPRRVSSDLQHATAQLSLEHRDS
The settings on record: protein: recombinant; tags: N-terminal GST; dsDNA, one strand shown. In a few lines: as §1

For another assay, the target named is T7, ETV3L (Homo sapiens, UniProt Q6ZN32 1-361).
T7 sequence: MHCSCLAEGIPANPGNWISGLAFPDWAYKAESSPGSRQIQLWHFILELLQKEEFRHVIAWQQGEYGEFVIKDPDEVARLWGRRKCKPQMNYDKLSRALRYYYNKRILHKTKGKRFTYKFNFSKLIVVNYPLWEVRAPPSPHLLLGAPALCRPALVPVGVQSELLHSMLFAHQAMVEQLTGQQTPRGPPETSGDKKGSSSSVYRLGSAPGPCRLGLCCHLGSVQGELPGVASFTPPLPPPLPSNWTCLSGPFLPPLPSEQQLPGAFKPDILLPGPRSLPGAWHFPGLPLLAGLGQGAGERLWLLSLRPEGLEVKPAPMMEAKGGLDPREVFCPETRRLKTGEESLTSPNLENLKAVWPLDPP
The settings on record: protein: recombinant; tags: N-terminal GST; dsDNA, one strand shown. In a few lines: as §1

For the next assay, the target named is T8, ETS2 (Homo sapiens, UniProt P15036 1-469).
T8 sequence: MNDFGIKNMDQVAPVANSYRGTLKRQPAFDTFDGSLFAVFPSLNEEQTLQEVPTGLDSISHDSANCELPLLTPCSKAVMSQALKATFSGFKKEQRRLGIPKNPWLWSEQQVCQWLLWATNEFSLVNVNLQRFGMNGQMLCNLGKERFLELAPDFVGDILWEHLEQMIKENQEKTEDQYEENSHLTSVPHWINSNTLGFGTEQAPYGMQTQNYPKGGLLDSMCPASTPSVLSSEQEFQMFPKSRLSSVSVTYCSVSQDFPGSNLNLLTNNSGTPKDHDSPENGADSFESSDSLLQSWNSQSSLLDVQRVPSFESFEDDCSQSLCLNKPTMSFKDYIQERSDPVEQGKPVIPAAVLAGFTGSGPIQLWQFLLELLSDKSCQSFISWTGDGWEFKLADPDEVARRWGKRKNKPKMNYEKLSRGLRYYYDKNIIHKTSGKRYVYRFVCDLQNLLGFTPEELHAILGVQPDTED
The settings on record: protein: recombinant; tags: N-terminal GST; dsDNA, one strand shown. In a few lines:
as §1

Another assay addresses T9, SPDEF (Homo sapiens, UniProt O95238 1-335).
T9 sequence: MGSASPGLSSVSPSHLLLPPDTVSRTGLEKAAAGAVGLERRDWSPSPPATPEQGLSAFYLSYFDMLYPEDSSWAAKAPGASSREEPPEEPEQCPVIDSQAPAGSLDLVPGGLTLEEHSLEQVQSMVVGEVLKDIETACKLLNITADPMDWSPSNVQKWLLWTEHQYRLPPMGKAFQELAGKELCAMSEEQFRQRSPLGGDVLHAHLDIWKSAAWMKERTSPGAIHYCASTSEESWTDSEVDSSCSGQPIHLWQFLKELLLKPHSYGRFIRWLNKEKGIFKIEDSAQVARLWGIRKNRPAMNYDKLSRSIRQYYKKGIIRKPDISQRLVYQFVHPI
The settings on record: protein: recombinant; tags: N-terminal GST; dsDNA, one strand shown. In a few lines: as §1

In another assay the target is T10, ETV7 (Homo sapiens, UniProt Q9Y603 1-341).
T10 sequence: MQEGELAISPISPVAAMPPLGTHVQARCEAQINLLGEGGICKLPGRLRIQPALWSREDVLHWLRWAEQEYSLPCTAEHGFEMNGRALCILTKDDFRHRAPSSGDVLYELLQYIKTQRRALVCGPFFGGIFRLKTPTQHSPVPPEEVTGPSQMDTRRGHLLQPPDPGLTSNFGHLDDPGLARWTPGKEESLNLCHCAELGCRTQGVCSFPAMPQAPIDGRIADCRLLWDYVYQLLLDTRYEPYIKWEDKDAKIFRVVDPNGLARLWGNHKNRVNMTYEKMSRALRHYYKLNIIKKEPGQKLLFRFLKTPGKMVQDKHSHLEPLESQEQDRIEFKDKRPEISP
The settings on record: protein: recombinant; tags: N-terminal GST; dsDNA, one strand shown. In a few lines:
as §1

A further assay concerns the target T11, ELF5 (Homo sapiens, UniProt Q9UKW6-2 1-255).
T11 sequence: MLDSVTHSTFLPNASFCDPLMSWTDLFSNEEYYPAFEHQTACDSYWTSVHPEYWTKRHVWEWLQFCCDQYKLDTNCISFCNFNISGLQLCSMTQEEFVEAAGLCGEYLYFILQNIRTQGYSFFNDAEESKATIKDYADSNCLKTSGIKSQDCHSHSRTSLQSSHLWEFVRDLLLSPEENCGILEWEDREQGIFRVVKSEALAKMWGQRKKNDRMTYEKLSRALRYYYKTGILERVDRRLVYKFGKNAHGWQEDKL
The settings on record: protein: recombinant; tags: N-terminal GST; dsDNA, one strand shown. In a few lines:
as §1

For another assay, the target named is T12, ETV3 (Homo sapiens, UniProt P41162-2 1-143).
T12 sequence: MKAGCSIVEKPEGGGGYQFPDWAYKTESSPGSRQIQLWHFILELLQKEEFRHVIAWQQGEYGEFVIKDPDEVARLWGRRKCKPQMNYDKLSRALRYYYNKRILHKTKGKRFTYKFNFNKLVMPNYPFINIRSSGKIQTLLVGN
The settings on record: protein: recombinant; tags: N-terminal GST; dsDNA, one strand shown. In a few lines:
as §1

The next assay has as its target ETV6 (Homo sapiens, UniProt P41212 1-452). The settings on record: protein: recombinant; tags: N-terminal GST; dsDNA, one strand shown. In a few lines:
as §1

Sequence of CRX (O43186 whole entry): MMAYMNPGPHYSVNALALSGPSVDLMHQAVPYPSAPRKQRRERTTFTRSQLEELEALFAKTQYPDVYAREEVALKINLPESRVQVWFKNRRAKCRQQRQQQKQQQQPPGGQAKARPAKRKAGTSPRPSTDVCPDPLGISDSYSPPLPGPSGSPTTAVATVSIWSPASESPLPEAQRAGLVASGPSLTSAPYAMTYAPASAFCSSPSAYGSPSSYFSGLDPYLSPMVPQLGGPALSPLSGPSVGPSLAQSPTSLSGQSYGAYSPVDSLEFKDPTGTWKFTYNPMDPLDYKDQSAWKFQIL
Sequence of ETV5 (P41161 whole entry): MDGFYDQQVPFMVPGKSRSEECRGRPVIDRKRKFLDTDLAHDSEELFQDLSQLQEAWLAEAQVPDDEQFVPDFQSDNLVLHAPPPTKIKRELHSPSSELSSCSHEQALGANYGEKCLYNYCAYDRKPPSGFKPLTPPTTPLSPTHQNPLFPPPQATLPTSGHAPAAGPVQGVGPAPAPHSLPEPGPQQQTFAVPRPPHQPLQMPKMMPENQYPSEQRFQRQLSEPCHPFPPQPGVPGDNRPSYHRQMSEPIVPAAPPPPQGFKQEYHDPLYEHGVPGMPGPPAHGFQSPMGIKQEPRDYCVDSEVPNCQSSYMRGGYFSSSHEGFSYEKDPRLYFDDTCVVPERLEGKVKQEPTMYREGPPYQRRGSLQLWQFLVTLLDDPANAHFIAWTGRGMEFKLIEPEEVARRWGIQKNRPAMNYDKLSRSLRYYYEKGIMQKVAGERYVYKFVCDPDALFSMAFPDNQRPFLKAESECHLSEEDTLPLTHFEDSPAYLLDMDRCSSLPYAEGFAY
Sequence of ETV1 (P50549 whole entry): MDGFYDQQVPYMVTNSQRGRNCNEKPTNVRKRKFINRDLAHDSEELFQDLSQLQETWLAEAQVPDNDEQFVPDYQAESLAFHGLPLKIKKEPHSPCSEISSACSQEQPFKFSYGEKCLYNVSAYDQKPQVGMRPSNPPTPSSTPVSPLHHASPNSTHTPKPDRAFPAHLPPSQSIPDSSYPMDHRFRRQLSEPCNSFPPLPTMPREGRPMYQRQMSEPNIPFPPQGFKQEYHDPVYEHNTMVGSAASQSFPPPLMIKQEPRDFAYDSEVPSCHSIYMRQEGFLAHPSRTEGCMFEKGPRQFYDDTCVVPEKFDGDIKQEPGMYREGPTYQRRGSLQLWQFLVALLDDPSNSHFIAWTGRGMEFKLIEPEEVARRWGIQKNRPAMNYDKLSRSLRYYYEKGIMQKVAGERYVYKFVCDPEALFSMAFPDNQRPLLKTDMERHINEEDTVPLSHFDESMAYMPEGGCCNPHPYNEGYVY
Sequence of ETV6 (P41212 whole entry): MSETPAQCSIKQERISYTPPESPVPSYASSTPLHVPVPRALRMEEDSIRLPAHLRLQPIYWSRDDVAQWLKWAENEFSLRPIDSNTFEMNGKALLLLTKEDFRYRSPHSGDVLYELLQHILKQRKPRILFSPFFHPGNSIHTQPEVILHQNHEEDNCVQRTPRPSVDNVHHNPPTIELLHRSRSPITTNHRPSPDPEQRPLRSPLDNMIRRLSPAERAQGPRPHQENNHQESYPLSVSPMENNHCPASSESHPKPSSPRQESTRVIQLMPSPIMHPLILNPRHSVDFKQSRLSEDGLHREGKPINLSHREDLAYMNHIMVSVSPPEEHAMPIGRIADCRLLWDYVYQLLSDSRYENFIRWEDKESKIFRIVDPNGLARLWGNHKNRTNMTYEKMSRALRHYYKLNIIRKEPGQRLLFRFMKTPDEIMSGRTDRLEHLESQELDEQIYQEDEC
Sequence of HSF1 (Q00613 whole entry): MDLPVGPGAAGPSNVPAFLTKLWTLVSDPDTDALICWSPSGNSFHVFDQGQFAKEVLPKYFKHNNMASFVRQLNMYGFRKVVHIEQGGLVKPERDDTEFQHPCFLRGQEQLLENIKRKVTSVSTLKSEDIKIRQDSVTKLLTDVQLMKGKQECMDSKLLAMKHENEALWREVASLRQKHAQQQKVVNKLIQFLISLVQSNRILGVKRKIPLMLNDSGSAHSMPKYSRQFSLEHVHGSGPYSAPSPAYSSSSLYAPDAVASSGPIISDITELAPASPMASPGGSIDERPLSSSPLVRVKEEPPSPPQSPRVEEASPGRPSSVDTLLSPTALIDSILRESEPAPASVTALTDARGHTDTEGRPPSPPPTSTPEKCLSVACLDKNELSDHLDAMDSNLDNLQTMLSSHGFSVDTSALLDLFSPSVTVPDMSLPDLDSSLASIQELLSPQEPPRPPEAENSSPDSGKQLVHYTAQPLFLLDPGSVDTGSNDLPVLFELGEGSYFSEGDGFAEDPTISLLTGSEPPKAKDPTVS
Sequence of ELF4 (Q99607 whole entry): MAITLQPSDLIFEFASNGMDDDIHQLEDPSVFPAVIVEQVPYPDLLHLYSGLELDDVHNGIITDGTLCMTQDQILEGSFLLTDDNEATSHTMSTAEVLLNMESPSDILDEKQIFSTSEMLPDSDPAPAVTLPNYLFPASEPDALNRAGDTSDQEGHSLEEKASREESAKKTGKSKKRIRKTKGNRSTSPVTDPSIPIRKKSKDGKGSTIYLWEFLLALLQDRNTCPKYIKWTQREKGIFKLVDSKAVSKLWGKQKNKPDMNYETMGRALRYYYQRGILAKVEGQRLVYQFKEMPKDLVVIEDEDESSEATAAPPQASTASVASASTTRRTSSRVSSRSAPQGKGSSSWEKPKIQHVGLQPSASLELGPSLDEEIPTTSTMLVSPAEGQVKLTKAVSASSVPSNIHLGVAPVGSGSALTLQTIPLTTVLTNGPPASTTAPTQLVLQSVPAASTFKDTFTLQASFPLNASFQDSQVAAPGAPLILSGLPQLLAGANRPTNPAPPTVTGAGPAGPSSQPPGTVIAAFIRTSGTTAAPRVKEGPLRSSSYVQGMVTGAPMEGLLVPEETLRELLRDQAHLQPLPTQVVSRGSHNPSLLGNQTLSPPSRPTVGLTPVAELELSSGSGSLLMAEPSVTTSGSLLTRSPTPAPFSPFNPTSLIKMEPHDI

As for GTTTCG, the binding signal with FEV was 1.27 fold enrichment (6-mer frequency, TF over GST control); with ETV5, 1.28 fold enrichment (6-mer frequency, TF over GST control); in the assay with HSF1, 1.44 fold enrichment (6-mer frequency, TF over GST control); with SPIC, 1.24 fold enrichment (6-mer frequency, TF over GST control); with ELF4, 1.33 fold enrichment (6-mer frequency, TF over GST control); in the assay with ELK4 it was 1.34 fold enrichment (6-mer frequency, TF over GST control). Besides, the binding signal with ETV2 is 1.24 fold enrichment (6-mer frequency, TF over GST control); with ELF3, 1.09 fold enrichment (6-mer frequency, TF over GST control); with CRX, 1.09 fold enrichment (6-mer frequency, TF over GST control); with ETV1, 1.27 fold enrichment (6-mer frequency, TF over GST control); with ERF it was 1.38 fold enrichment (6-mer frequency, TF over GST control); in the assay with ETV3L it was 1.33 fold enrichment (6-mer frequency, TF over GST control). The binding signal is 1.15 fold enrichment (6-mer frequency, TF over GST control) in the assay with ETS2; 1.27 fold enrichment (6-mer frequency, TF over GST control) in the assay with SPDEF; 1.27 fold enrichment (6-mer frequency, TF over GST control) with ETV7; 1.12 fold enrichment (6-mer frequency, TF over GST control) in the assay with ELF5; 1.32 fold enrichment (6-mer frequency, TF over GST control) with ETV3; 1.23 fold enrichment (6-mer frequency, TF over GST control) with ETV6.
